Bioassay records deposited in PubChem by several laboratories.
This is a sample that favours compounds with a hit; in the whole collection about 27% have one here.
EphB4 ephrin blk: EphB4-ephrin-B2 interaction antagonism | inhibition, % at 7 µM | actives 0.15% (n = 97,000) | AID 720 | EphB4 LBD / TNYL-RAW-Alexa532 peptide, fluorescence polarization;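 active = inhibition above the screen-wide mean inhibition plus 3 SD, cut at about 15% in these data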
CYP2C9 inh: blocks human cytochrome P450 2C9 | AID 777 | inhibition, % at 5 µM | CYP2C9 Supersomes, luciferin-H conversion, luminescence | actives 20% (n = 96,000);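 active = blocking of liver enzyme CYP2C9 beyond about 50% at 5 µM, limit read from the data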
CYP2C19 act: increases human CYP2C19 enzyme activity | activation factor at 5 µM | recombinant CYP2C19, luciferin-H EGE luminescence; hits give high values; 0 = fully inhibited enzyme, 1 = untreated enzyme | P33261 | 96,000 tested, under 10 active;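 active = activation factor of at least 2 at 5 µM in the primary screen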
Target sequence (P33261 whole entry, looked up): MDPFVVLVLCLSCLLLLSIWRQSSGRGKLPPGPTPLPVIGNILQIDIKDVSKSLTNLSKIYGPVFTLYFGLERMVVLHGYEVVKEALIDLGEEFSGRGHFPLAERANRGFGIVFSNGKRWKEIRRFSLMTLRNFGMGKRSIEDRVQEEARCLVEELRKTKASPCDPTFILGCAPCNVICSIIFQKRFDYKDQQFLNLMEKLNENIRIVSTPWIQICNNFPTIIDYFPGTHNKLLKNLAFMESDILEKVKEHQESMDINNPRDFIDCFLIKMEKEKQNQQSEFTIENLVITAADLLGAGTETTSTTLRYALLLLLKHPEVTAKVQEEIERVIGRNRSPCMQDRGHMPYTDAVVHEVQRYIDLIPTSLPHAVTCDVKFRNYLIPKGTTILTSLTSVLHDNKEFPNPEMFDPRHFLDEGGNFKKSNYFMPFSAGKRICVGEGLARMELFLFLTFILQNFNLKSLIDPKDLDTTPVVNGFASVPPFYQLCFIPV
CYP2C9 activ: activators of human CYP2C9 | P11712 | recombinant CYP2C9, luciferin-H conversion, luminescence; hits give high values; factor 1 = untreated enzyme, 0 = blocked | activation factor at 5 µM | actives 1.4% (n = 96,000) | AID 1024;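 active = activation factor of 2 or more for CYP2C9 at a 5 µM dose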
CYP2C19 inhib: inhibitors of human CYP2C19 | P33261 | CYP2C19 Supersomes, luciferin-H EGE luminescence, 30 min | inhibition, % at 5 µM | actives 21% (n = 96,000) | AID 778;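 active = CYP2C19 inhibition above a set limit at 5 µM in the primary screen, cut at about 50% in these data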
Hits are given with their value; 0 = inactive; - = no result shown.

SMILES | EphB4 ephrin blk | CYP2C9 inh | CYP2C19 act | CYP2C9 activ | CYP2C19 inhib
CCn1c(SC)nnc1-c1c[nH]c2ccccc12 | 0 | 0 | 0 | 0 | 72
CCOC(=O)c1c(NC(=O)c2nn(CC)cc2Br)c(C#N)nn1-c1ccccc1 | 0 | 0 | 0 | 0 | 64
Cc1nnc(SCc2ccc(Cl)cc2Cl)[nH]c1=O | 0 | 80 | 0 | 0 | 0
COc1cccc(-c2csc3nnc(SCC(=O)NCc4cccs4)n23)c1 | 0 | 0 | 0 | 0 | 59
CCCCNS(=O)(=O)c1ccc(OC)cc1 | 0 | 0 | 0 | 0 | 0
O=C(NC(NC(=S)Nc1ccc(Cl)cc1Cl)C(Cl)(Cl)Cl)c1cccc([N+](=O)[O-])c1 (stereo not drawn) | 0 | 88 | 0 | 0 | 0
CCOC(=O)CN1C(=O)C2Cc3ccccc3CN2C1=S (stereo not drawn) | 0 | 0 | 0 | 0 | 70
COc1ccc(S(=O)(=O)CCC(=O)N2CC(=O)N(CCc3ccccc3)C(=O)C2)cc1 | - | 0 | 0 | 0 | 0
O=C(Nc1cnn(Cc2ccc(Cl)cc2Cl)c1)c1cc(-c2cccs2)on1 | 0 | 0 | 0 | 0 | 0
CCN(CC)S(=O)(=O)c1ccc(C)c(C)c1 | 0 | 0 | 0 | 3.4 | 82.2
CCn1c(=O)c(=O)[nH]c2cc(C(=O)Nc3ccc(S(=O)(=O)N4CCCC4)cc3)ccc21 | 0 | 0 | 0 | 0 | 0
Cc1cc(NC2CCCCC2)nc(-c2ccccc2O)n1 | 0 | 57 | 0 | 0 | 0
C=CCn1c(SCn2nnc3ccccc3c2=O)nnc1-c1ccc(F)cc1 | - | 0 | 0 | 0 | 99.1
Cc1cc(C)c(C#N)c(SCc2cc3c(cc2Cl)OCO3)n1 | 0 | 0 | 0 | 0 | 0
COc1ccc(-c2cc(O)cc(O)c2)cc1 | 0 | 60 | 0 | 0 | 59
CC(=O)Nc1ccc(NC(=O)Cn2cc3c(n2)CCC(C)C3)cc1 (stereo not drawn) | 0 | - | - | - | -
O=C1CC(c2ccncc2)c2cc3c(cc2N1)OCCO3 (stereo not drawn) | 0 | 58.9 | 0 | 0 | 60.6
Cc1ccc(-n2c(-c3ccco3)nc3c(cnn3-c3ccc(C)cc3)c2=O)cc1 | 0 | 0 | 0 | 0 | 0
Cc1ccc(NS(=O)(=O)c2ccc(C(=O)N3CCN(c4ccccn4)CC3)cc2)cc1 | 0 | 0 | 0 | 0 | 0
Cc1ccc(C(C)C)c(OCC(=O)c2c(O)c3ccccc3oc2=O)c1 | 0 | - | - | - | -
CCN1C(=O)CC(C(=O)Nc2ccc(F)cc2)SC1=Nc1ccc2c(c1)OCO2 (stereo not drawn) | 0 | 0 | 0 | 0 | 0
Cc1ccc(S(=O)(=O)N2CCN(C(=O)CSc3nnc(C)s3)C2)cc1 | 0 | 0 | 0 | 0 | 0
CCC(=O)c1ccc(N2CCN(C(=O)c3ccc(Br)cc3)CC2)c(F)c1 | 0 | 0 | 0 | 0 | 0
Cc1nc(N2CCN(c3ccccc3)CC2)nc2c1C(=O)CC(C)C2 (stereo not drawn) | 0 | 0 | 0 | 0 | 0
Cc1ccc(-n2c(C)cc(C(=O)CSc3nnnn3C)c2C)cc1 | 0 | 60.8 | 0 | 0 | 52.7
SMILES | EphB4 ephrin blk | CYP2C9 inh | CYP2C19 act | CYP2C9 activ | CYP2C19 inhib
Cn1nnnc1SCC(=O)N1CCN(c2cccc(Cl)c2)CC1 | 0 | 0 | 0 | 0 | 72
CCOc1ccccc1C(=O)N1CCN(c2cccc(Cl)c2)CC1 | 0 | 70 | 0 | 0 | 67
N#CC(c1ccc(F)cc1)c1ccc(C(=O)c2ccc(F)cc2)cc1 (stereo not drawn) | 0 | 77.0 | 0 | 0 | 0
COc1ccc(-n2nc3c(c2NC(=O)c2c(-c4ccccc4Cl)noc2C)CS(=O)(=O)C3)cc1 | 0 | 82.5 | 0 | 0 | 0
CCCc1cc(=O)[nH]c(SCC(=O)c2cc(C)n(C3CC3)c2C)n1 | 0 | 0 | 0 | 0 | 0
CN(C)c1oc(-c2ccc(OCc3ccccc3)cc2)nc1C#N | 0 | 0 | 0 | 0 | 80
O=CNc1ccc(S(=O)(=O)NCc2ccccc2)cc1 | 0 | 0 | 0 | 0 | 90
Cc1cc(S(=O)(=O)NC2CCCCC2)ccc1OCC(=O)NCc1ccccn1 | 0 | 54 | 0 | 0 | 0
Cc1ccc(CNS(=O)(=O)N(C)C)cc1 | 0 | 0 | 0 | 0 | 62
CC1=C(Sc2nc3ccccc3[nH]2)C(=O)NC(C)(C)C1 | 0 | 0 | 0 | 0 | 0
O=C(Nc1ccc(Cl)c(Cl)c1)c1ccncc1 | 0 | 54 | 0 | 0 | 96
Cc1c(NS(=O)(=O)c2ccc3c(c2)OCCO3)cccc1-c1nc2cccnc2s1 | 0 | 82.7 | 0 | 0 | 100.4
COc1cccc(-c2nn(C)c3sc(C(=O)NCc4ccc5c(c4)OCO5)cc23)c1 | 0 | 87 | 0 | 0 | 76
O=C(CSc1nc2ccncc2[nH]1)Nc1ccccc1C(F)(F)F | - | 0 | 0 | 0 | 60
Cc1cc(C)n(C(=O)CNC(=O)Cc2ccccc2)n1 | 0 | 0 | 0 | 0 | 0
Cc1ccc(-c2ccc(CCC(=O)O)n2CC2CCCO2)cc1 (stereo not drawn) | 0 | 0 | 0 | 0 | 0
CCC(C)(C)n1nnnc1C(c1ccc(O)c(OC)c1)N1CCc2ccccc2C1 (stereo not drawn) | 0 | 0 | 0 | 0 | 0
COc1ccc(N2CC(C(=O)Nc3ccc(F)cc3F)CC2=O)cc1 (stereo not drawn) | 0 | 0 | 0 | 0 | 0
Cc1ccc(S(=O)(=O)c2nc(N3CCOCC3)sc2Cl)cc1 | 0 | 0 | 0 | 0 | 0
c1ccc(COc2ccc(OCCOCCn3cncn3)cc2)cc1 | 0 | 0 | 0 | 0 | 0
C/C(O)=C(/N=O)C(=O)Nc1ccccc1 | 0 | 0 | 0 | 0 | 0
CCOc1ccccc1NC(=O)CC(O)(C(F)(F)F)C(F)(F)F | 0 | - | - | - | -
CCOC(=O)c1ccc(N2C(=O)c3n[nH]c(C)c3C2c2ccc(OC)c(OC)c2)cc1 (stereo not drawn) | 0 | 78.4 | 0 | 0 | 81.9
CCOC(=O)C1=C(Cn2cnc3ccccc32)NC(=O)NC1c1ccc(OC)cc1 (stereo not drawn) | 0 | 67 | 0 | 0 | 54
COc1ccc(Cl)cc1NC(=O)C1CCCO1 (stereo not drawn) | 0 | 0 | 0 | 3.1 | 0
SMILES | EphB4 ephrin blk | CYP2C9 inh | CYP2C19 act | CYP2C9 activ | CYP2C19 inhib
CCC1CCCCN1C(=O)CSc1nnc(-c2cccc(Cl)c2)o1 (stereo not drawn) | - | 0 | 0 | 2.3 | 97.5
Cc1ccc(C(=O)N/N=C2\SCC(=O)N2c2cc(C)ccc2C)cc1 | 0 | - | - | - | -
CCOC(=O)c1sc2nc(CC(=O)OC)nc(NCCN(CC)CC)c2c1C | 0 | 0 | 0 | 0 | 0
Cc1cccc(NC(=O)CC2SC(=NC3CCCCC3)NC2=O)c1 (stereo not drawn) | - | 66 | 0 | 0 | 0
c1ccc(-n2ncc3c(N4CCN(c5ccccn5)CC4)nc(N4CCCCC4)nc32)cc1 | - | 0 | 0 | 0 | 0
CC1=C(C(=O)Nc2ccccc2)C(c2ccc(C(C)C)cc2)N2C(=O)CSC2=N1 (stereo not drawn) | 0 | 0 | 0 | 0 | 0
COCCCNC(=O)c1ccc(N(C)S(C)(=O)=O)cc1 | 0 | 0 | 0 | 0 | 0
O=C(Nc1ccccc1)c1cccc(S(=O)(=O)NCc2ccco2)c1 | 0 | 51 | 0 | 0 | 51
O=[N+]([O-])c1cccc(C(=Nc2cccc(Cl)c2)NO)c1 | 0 | 86.9 | 0 | 0 | 90.7
Nc1nc(-c2ccco2)c(-c2ccco2)s1 | 0 | 77.3 | 0 | 0 | 78.5
